Experimental data reported in ChEMBL document CHEMBL1961873, “Compounds: GSK PKIS; Assays: Nanosyn kinase panel” (2012).

Columns and labels:
[1] = target: T1, Inhibitor of nuclear factor kappa-B kinase subunit epsilon (Homo sapiens) (UniProt Q14164); settings: at 1 µM;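 further: reported values are averaged percent inhibition figures against human IKKε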
T1 sequence (whole entry): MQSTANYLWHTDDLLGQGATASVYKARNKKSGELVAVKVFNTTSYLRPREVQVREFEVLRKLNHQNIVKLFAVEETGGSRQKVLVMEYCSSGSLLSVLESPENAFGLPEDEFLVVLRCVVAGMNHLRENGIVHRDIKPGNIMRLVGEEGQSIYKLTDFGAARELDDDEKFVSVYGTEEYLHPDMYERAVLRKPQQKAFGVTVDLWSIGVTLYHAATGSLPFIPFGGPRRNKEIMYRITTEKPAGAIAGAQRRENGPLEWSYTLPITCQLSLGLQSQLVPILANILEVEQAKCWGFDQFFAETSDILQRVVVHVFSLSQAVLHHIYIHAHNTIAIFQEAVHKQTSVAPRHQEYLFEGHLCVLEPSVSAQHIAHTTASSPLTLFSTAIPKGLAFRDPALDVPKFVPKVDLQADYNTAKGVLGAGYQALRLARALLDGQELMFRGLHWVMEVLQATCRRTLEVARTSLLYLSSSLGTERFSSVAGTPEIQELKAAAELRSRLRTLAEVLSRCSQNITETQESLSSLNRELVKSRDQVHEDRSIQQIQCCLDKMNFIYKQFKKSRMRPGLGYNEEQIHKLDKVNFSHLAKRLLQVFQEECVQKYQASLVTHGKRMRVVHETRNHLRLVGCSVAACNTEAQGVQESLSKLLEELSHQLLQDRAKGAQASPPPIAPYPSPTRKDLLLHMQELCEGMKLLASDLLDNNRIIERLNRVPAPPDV

[2] = target: T2, Serine/threonine-protein kinase Nek1 (Homo sapiens) (UniProt Q96PY6); settings: at 0.1 µM
T2 sequence (whole entry): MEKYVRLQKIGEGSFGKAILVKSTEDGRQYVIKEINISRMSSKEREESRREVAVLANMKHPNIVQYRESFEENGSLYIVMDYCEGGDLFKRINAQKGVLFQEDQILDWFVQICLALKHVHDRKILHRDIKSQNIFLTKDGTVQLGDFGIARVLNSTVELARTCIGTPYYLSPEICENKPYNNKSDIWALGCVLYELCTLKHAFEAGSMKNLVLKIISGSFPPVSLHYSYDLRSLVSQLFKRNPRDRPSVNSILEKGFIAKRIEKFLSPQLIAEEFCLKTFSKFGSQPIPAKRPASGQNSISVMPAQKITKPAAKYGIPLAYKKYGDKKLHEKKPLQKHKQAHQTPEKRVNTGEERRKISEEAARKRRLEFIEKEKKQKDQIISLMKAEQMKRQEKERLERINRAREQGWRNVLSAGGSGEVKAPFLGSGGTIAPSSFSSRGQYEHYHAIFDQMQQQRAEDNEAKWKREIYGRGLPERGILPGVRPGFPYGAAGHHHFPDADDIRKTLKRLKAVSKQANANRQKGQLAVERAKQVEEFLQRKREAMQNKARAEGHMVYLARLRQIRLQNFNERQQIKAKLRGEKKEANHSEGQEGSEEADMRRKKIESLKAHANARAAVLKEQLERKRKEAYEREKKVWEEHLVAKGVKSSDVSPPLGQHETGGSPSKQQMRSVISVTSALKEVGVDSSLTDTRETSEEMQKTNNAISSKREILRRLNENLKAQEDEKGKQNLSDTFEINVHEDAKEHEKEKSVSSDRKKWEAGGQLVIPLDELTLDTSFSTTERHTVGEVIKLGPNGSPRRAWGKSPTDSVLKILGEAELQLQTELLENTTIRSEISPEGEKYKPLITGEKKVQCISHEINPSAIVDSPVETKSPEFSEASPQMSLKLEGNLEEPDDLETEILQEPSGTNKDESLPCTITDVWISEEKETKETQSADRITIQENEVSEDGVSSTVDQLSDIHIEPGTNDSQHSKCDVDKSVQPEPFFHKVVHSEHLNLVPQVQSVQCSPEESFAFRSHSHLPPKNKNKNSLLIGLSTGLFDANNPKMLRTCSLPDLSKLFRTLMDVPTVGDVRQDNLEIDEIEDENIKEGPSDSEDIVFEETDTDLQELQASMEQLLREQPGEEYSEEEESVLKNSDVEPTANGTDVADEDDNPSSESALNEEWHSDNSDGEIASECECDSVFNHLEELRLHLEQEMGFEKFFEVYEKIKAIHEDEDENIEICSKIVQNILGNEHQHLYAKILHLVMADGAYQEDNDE

[3] = target: T2, Serine/threonine-protein kinase Nek1 (Homo sapiens); settings: at 1 µM
[4] = target: T3, Serine/threonine-protein kinase Nek2 (Homo sapiens) (UniProt P51955); settings: at 0.1 µM
T3 sequence (whole entry): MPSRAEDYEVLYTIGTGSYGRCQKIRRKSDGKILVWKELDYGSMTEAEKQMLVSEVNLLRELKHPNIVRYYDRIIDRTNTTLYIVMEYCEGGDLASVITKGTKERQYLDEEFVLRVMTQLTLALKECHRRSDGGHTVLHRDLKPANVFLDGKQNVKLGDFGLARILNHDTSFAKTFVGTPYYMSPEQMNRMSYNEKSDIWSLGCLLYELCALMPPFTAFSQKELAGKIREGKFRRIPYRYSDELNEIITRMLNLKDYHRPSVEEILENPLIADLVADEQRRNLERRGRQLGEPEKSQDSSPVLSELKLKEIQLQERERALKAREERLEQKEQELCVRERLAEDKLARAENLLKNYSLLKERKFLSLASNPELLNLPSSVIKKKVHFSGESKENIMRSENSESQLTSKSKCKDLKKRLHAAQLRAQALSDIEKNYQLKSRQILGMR

[5] = target: T3, Serine/threonine-protein kinase Nek2 (Homo sapiens); settings: at 1 µM
[6] = target: Serine/threonine-protein kinase Nek6 (Homo sapiens) (UniProt Q9HC98); settings: at 0.1 µM
[7] = target: Serine/threonine-protein kinase Nek6 (Homo sapiens) (UniProt Q9HC98); settings: at 1 µM
[8] = target: Serine/threonine-protein kinase Nek7 (Homo sapiens) (UniProt Q8TDX7); settings: at 0.1 µM
[9] = target: Serine/threonine-protein kinase Nek7 (Homo sapiens) (UniProt Q8TDX7); settings: at 1 µM
[10] = target: T4, Serine/threonine-protein kinase Nek9 (Homo sapiens) (UniProt Q8TD19); settings: at 0.1 µM
T4 sequence (whole entry): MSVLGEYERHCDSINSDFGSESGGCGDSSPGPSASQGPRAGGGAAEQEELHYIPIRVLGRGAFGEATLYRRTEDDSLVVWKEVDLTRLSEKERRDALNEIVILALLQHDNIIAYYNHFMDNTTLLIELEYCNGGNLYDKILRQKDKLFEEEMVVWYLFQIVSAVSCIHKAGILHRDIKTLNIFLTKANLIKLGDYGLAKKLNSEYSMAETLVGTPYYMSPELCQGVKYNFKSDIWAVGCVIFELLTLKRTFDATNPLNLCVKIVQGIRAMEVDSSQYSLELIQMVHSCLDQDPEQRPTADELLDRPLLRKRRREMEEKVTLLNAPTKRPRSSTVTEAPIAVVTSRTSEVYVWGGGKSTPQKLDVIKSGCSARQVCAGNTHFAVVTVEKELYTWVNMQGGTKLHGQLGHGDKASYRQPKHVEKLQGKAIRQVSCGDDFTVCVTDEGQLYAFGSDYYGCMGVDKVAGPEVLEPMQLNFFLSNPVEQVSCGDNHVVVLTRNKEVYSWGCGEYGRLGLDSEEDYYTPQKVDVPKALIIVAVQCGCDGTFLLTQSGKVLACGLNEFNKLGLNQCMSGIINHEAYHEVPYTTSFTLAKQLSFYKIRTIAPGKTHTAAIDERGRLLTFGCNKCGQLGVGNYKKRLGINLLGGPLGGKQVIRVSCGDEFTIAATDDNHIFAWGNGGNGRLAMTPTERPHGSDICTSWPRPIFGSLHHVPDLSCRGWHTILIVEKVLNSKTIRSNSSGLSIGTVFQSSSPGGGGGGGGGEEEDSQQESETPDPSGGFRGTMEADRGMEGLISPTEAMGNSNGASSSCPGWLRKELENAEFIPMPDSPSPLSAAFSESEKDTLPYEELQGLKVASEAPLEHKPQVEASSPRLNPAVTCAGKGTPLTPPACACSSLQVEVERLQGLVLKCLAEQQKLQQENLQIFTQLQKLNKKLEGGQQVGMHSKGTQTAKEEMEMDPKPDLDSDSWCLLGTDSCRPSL

[11] = target: T4, Serine/threonine-protein kinase Nek9 (Homo sapiens); settings: at 1 µM
[12] = target: Serine/threonine-protein kinase PLK1 (Homo sapiens) (UniProt P53350); settings: at 0.1 µM
[13] = target: Serine/threonine-protein kinase PLK1 (Homo sapiens) (UniProt P53350); settings: at 1 µM
[14] = target: T5, Dual specificity protein kinase TTK (Homo sapiens) (UniProt P33981); settings: at 0.1 µM
T5 sequence (whole entry): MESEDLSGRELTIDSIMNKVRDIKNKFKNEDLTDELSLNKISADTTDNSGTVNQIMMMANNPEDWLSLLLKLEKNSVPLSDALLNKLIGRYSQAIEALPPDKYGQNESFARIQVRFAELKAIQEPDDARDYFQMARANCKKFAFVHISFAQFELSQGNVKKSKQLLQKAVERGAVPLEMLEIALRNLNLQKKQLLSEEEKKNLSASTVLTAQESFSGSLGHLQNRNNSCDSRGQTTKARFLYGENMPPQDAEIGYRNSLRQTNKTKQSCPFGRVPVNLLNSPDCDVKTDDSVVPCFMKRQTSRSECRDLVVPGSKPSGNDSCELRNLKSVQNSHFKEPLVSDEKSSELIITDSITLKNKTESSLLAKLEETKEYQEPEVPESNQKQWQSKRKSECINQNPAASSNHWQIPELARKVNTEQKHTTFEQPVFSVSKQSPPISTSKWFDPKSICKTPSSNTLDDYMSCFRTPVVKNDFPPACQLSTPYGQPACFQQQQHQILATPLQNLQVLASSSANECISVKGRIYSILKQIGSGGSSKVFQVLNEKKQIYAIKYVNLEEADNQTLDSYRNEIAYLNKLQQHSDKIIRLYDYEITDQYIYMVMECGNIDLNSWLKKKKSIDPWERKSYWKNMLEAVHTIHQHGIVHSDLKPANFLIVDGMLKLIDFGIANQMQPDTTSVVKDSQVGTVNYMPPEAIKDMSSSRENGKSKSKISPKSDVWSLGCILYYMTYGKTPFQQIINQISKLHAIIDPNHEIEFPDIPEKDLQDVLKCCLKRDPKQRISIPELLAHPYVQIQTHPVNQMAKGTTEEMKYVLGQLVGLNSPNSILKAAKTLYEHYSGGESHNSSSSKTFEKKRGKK

[15] = test system: T6, Receptor-type tyrosine-protein kinase FLT3 (Homo sapiens), P36888 [D835Y]; settings: at 1 µM
T6 sequence (whole entry): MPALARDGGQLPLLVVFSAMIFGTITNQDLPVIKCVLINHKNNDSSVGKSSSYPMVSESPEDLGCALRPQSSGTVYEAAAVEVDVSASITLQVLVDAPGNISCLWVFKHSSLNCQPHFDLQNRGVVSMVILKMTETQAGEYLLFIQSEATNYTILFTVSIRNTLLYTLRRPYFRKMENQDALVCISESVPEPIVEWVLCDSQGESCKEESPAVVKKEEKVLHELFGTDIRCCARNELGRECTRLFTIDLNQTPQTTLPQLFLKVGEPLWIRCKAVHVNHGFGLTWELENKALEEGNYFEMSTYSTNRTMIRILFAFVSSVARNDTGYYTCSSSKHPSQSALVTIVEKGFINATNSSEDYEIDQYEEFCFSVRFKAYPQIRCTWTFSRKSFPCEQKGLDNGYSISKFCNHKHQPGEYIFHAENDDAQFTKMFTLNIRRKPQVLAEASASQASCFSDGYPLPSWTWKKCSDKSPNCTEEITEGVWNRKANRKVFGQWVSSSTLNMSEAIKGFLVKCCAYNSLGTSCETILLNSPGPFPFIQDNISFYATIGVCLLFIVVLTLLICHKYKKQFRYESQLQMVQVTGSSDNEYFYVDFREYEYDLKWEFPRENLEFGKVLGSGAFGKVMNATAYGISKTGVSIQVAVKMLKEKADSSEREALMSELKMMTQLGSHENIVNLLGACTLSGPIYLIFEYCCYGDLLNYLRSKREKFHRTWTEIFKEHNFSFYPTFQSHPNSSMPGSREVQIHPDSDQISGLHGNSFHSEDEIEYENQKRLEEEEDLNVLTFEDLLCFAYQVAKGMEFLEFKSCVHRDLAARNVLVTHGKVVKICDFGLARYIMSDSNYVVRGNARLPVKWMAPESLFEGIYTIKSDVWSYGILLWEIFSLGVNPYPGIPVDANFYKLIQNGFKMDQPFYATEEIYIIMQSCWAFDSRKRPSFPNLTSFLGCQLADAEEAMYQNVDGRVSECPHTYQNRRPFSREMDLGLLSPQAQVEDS

[16] = target: Vascular endothelial growth factor receptor 3 (Homo sapiens) (UniProt P35916); settings: at 0.1 µM
[17] = target: Vascular endothelial growth factor receptor 3 (Homo sapiens) (UniProt P35916); settings: at 1 µM
[18] = target: Macrophage colony-stimulating factor 1 receptor (Homo sapiens) (UniProt P07333); settings: at 0.1 µM
[19] = target: Macrophage colony-stimulating factor 1 receptor (Homo sapiens) (UniProt P07333); settings: at 1 µM
[20] = target: Tyrosine-protein kinase Fyn (Homo sapiens) (UniProt P06241); settings: at 0.1 µM
Chain of Tyrosine-protein kinase Fyn (Homo sapiens) (P06241 2-537 limits assumed): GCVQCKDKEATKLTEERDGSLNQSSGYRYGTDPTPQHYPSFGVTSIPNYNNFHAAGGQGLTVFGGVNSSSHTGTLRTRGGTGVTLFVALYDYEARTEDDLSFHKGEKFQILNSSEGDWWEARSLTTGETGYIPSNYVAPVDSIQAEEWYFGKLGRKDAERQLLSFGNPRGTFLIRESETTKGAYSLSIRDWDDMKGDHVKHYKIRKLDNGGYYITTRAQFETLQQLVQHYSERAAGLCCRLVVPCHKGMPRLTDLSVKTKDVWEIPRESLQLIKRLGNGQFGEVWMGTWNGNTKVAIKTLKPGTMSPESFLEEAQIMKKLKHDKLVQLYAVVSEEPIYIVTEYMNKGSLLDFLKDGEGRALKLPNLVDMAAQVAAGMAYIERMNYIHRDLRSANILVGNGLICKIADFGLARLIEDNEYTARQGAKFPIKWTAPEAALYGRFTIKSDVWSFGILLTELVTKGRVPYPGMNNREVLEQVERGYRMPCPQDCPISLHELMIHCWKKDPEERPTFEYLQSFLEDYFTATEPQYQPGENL

Chain of Vascular endothelial growth factor receptor 3 (Homo sapiens) (P35916 whole entry): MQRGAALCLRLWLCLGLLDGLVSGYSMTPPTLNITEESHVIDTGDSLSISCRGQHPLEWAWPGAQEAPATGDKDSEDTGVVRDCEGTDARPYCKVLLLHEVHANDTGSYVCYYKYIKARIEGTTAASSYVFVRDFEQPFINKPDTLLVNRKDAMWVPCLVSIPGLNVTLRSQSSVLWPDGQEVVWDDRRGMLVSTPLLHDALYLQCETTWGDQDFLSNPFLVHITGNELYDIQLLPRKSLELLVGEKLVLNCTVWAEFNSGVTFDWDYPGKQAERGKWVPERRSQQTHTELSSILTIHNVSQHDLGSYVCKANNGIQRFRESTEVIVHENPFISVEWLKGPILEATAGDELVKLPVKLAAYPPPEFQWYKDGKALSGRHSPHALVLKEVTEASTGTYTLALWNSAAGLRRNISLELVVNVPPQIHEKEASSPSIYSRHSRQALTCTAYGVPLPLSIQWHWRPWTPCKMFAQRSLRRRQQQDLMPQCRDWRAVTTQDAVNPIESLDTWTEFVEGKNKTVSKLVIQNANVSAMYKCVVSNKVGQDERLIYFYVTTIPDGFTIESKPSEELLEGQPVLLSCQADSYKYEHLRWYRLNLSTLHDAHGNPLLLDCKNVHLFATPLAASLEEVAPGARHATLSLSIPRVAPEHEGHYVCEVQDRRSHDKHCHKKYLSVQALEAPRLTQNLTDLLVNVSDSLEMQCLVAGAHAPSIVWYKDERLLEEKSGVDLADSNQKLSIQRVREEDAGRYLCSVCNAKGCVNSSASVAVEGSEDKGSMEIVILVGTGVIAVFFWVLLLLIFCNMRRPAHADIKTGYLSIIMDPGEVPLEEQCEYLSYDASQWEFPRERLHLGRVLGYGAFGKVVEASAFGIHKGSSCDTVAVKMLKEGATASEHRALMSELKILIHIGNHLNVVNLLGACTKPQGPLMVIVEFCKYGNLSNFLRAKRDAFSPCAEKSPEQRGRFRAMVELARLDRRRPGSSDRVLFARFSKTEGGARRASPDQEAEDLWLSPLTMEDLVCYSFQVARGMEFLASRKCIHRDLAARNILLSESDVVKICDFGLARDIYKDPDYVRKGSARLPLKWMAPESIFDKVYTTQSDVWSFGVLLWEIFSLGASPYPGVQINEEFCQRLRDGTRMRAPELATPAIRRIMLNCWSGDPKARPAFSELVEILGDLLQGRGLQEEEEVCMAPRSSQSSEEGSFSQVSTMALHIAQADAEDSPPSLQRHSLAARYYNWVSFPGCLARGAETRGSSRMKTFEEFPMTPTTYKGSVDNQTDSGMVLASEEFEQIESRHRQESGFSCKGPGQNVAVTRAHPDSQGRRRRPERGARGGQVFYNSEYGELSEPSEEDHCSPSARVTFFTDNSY
Chain of Serine/threonine-protein kinase Nek6 (Homo sapiens) (Q9HC98 whole entry): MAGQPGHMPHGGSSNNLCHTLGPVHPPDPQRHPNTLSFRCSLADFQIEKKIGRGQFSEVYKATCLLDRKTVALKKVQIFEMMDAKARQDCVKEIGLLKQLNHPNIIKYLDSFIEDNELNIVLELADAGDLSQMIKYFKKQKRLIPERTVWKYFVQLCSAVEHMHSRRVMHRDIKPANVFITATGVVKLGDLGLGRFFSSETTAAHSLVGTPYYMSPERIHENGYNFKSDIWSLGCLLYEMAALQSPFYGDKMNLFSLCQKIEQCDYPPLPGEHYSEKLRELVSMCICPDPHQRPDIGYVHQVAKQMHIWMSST
Chain of Serine/threonine-protein kinase PLK1 (Homo sapiens) (P53350 whole entry): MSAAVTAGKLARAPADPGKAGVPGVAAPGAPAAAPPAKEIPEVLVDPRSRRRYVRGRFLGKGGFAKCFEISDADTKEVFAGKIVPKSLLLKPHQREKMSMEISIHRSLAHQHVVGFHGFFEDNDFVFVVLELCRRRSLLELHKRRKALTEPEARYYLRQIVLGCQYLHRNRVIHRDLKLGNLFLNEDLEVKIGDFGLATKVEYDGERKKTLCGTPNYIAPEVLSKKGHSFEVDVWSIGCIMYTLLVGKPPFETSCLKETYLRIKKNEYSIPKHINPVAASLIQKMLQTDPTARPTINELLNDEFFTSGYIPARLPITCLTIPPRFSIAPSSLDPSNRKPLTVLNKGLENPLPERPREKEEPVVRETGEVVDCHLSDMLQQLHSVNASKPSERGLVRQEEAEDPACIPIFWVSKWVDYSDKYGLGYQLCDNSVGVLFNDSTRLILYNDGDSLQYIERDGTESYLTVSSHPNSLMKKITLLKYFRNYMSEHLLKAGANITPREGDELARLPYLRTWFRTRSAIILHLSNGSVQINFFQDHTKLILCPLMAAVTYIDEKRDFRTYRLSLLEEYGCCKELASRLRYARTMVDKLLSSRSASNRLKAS
Chain of Serine/threonine-protein kinase Nek7 (Homo sapiens) (Q8TDX7 whole entry, looked up): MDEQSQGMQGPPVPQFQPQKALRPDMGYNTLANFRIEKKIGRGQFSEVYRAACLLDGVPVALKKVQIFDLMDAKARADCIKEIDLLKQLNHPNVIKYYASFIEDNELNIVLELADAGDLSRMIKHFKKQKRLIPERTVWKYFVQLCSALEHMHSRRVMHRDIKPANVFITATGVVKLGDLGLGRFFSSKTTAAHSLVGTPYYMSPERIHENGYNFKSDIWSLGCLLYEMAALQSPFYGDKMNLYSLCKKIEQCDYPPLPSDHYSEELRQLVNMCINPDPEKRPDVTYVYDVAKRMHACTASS
Chain of Macrophage colony-stimulating factor 1 receptor (Homo sapiens) (P07333 whole entry): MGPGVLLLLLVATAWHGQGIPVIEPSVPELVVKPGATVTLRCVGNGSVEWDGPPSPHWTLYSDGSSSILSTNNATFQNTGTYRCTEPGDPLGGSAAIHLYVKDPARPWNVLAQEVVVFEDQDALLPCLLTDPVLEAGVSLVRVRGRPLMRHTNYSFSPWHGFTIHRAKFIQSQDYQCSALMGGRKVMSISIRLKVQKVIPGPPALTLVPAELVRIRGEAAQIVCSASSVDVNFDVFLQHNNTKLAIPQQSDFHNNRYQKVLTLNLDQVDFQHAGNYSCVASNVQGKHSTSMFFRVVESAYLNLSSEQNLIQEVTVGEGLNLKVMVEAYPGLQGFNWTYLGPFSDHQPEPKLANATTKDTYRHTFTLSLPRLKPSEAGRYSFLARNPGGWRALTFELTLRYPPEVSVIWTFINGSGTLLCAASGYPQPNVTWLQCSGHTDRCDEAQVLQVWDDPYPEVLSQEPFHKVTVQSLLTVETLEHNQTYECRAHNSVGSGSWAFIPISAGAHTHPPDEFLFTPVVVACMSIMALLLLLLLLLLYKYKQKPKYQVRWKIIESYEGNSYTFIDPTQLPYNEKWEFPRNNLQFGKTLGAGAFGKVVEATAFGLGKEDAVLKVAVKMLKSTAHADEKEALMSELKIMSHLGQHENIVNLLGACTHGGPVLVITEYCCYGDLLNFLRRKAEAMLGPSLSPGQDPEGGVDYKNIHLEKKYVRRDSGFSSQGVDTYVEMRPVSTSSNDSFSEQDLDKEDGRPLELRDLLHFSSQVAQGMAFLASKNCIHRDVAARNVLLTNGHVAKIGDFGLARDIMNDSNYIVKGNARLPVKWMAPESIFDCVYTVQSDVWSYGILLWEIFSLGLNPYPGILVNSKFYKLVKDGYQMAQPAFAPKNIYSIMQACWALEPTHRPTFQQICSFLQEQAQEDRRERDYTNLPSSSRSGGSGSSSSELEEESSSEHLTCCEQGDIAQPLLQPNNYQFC

SMILES | inhibition [1] [%] | inhibition [2] [%] | inhibition [3] [%] | inhibition [4] [%] | inhibition [5] [%] | inhibition [6] [%] | inhibition [7] [%] | inhibition [8] [%] | inhibition [9] [%] | inhibition [10] [%] | inhibition [11] [%] | inhibition [12] [%] | inhibition [13] [%] | inhibition [14] [%] | inhibition [15] [%] | inhibition [16] [%] | inhibition [17] [%] | inhibition [18] [%] | inhibition [19] [%] | inhibition [20] [%]
NS(=O)(=O)c1ccc(Nc2cc(-c3cccc(O)c3)n[nH]2)cc1 | 6.34 | 3.72 | 3.43 | 6.7 | 7.9 | 1.66 | -3.5 | 6.05 | 4.88 | 4.44 | 2.91 | 5.76 | 4.69 | 16 | 30.9 | 6.76 | 6.9 | 5.17 | 15.4 | 4.67
CC(C)c1ccc(Nc2nccc(-c3cnn4ncccc34)n2)cc1 | 7.95 | 3.1 | 13.5 | 3.86 | 8.45 | 1.7 | 3.3 | 3.35 | 4.87 | 11.3 | 11 | 2.9 | 4.81 | 5.54 | 23.1 | 0.79 | 9.77 | 23 | 72.1 | 1.04
c1ccc(Nc2ncc(-c3ccccc3)o2)cc1 | 8.49 | 2.71 | 2.57 | 5.93 | 0.59 | 1.04 | 0.47 | 3.1 | 9.54 | 12.2 | 10.2 | 5.96 | 5.42 | 18.1 | 9.89 | 3.79 | 11.7 | 3.76 | 22.9 | 3.46
